Experimental data: PubChem BioAssay (NCI)
Compounds without any hit were thinned out: in the full panel of roughly 79,000, 15% have a hit. Rule as the data show it: active = growth inhibition above about 70%; inactive = the rest. Where a SMILES comes first, the peptide text is derived from it. The star is where a group is joined. Cbz = O=C(OCc1ccccc1)*

Assays:
[1] = NCI Yeast Anticancer Drug Screen. Data for the rad50 strain (AID 155);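 also: 0% = growth of vehicle-only cultures of the same strain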; details: S. cerevisiae rad50 strain growth inhibition; at 50.0 µM; stronger effect = higher value
Procedure, shortened: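 Readout: growth inhibition relative to vehicle-treated cultures. Compound exposure was carried out in a genetically defined yeast strain deficient in DNA damage repair.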

[2] = NCI Yeast Anticancer Drug Screen. Data for the mec2-1 strain (AID 157); details: S. cerevisiae mec2-1 strain, at 50.0 µM, stronger effect = higher value
Procedure, shortened: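 mec2-1 yeast strain, carrying an alteration in DNA damage repair or cell cycle control, was exposed to compounds; growth inhibition was measured relative to vehicle-treated controls.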

[3] = NCI Yeast Anticancer Drug Screen. Data for the sgs1 mgt1 strain (AID 161);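 also: 0% = growth of cultures given vehicle only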; details: S. cerevisiae sgs1 mgt1 strain, at 50.0 µM, stronger effect = higher value
Procedure, shortened: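 This yeast growth screen uses a strain with defined DNA-repair lesions; compound-treated growth is compared with vehicle-treated growth.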

[4] = NCI Yeast Anticancer Drug Screen. Data for the cln2 rad14 strain (AID 165);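 also: 0% = growth equal to vehicle treated cultures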; details: S. cerevisiae cln2 rad14 strain, at 50.0 µM, stronger effect = higher value
Procedure, shortened: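 Yeast carrying cln2 and rad14 alterations (cell cycle control and DNA damage repair) were exposed to compounds. Growth inhibition was measured against vehicle-treated controls.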

[5] = NCI Yeast Anticancer Drug Screen. Data for the bub3 strain (AID 167); details: S. cerevisiae bub3 mutant strain, at 50.0 µM, stronger effect = higher value
Procedure, shortened: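 Readout: yeast growth inhibition, expressed relative to vehicle-only wells. The test organism is a mutant strain from a panel with lesions in DNA repair or checkpoint genes.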

[6] = NCI Yeast Anticancer Drug Screen. Data for the mlh1 rad18 strain (AID 175); details: S. cerevisiae mlh1 rad18 strain growth inhibition; at 50.0 µM; stronger effect = higher value
Procedure, shortened: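 Growth inhibition of the yeast strain was measured after compound exposure and expressed relative to vehicle-treated controls. The strain carries defined defects in DNA damage repair.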

Measured: growth inhibition

NC(=O)Cc1[nH]ccc1C(=O)O
inactive: [1] 9.4% | [2] -9.75% | [3] -0.05% | [4] -18.6% | [5] -4.15% | [6] 12.1%

O=C(OCC(COC(=O)c1ccccc1)OC(=O)c1ccccc1)c1ccccc1
inactive: [1] -7.15% | [2] 2.15% | [3] 8.8% | [4] -24.6% | [5] 38.8% | [6] 0.65%

Cn1nc2c(c1-c1cccnc1)CCCc1ccccc1-2
inactive: [1] 10.1% | [2] 24.6% | [3] 13.7% | [4] -15.4% | [5] 69.3% | [6] 28.9%

COc1ccc(NC(=O)CSc2nnc(Cc3ccccc3)o2)cc1
inactive: [1] -49.5% | [2] -37.4% | [3] -43.6% | [4] -21.1% | [5] -54% | [6] -57.6%

Cc1cc2c(c3c1c(=O)c1ccccc1n3C)C=CC(C)(C)O2
inactive: [1] -5.05% | [2] -0.2% | [3] 9.95% | [4] 3.35% | [5] 14.4% | [6] -8.9%

CCOC(=O)c1c(N)n(-c2ccccc2)c(=O)n(-c2ccccc2)c1=O
inactive: [1] -8.85% | [2] -5.3% | [3] -30.9% | [4] 19.4% | [5] -31.8% | [6] -34%

O=C1NC(=O)c2ccc(S)c3cccc1c23
inactive: [1] 0.5% | [2] 0% | [3] -2.35% | [4] -41.1% | [5] 3.35% | [6] -8.05%

CC(=O)Oc1cc(OC(C)=O)c2c(c1C)CC[C@@H]1[C@@H]2CC[C@]2(C)[C@@H](OC(C)=O)CC[C@@H]12
inactive: [1] 18.1% | [2] 10.1% | [3] -0.25% | [4] -17% | [5] -5.3% | [6] 34.3%

c1ccc(-c2c(-c3cccs3)[nH]c(-c3cccs3)c2-c2ccccn2)nc1
inactive: [1] -6.7% | [2] 17.1% | [3] 45.7% | [4] -29.4% | [5] -6.6% | [6] -57%

Cn1c(=O)cnc2c3ccccc3ccc21
inactive: [1] 22.8% | [2] 5.15% | [3] 23.6% | [4] 15.8% | [5] 18.4% | [6] 19.6%

CCCCSCC(O)c1ccccc1 (stereo not given)
inactive: [1] -8.85% | [2] -19.1% | [3] -24.5% | [4] -44.1% | [5] 9% | [6] -2.2%

CCOC(=O)CCC(NC(=O)C(CCC(=O)OCC)NC(=O)OCc1ccccc1)C(=O)O (stereo not given) (tested in a mixture with another compound) (Cbz-Glu(OEt)-Glu(OEt)-OH; configuration not given here)
inactive: [1] -43.5% | [2] 1.15% | [3] -11.2% | [4] -34.9% | [5] -52.9% | [6] 38.6%

CCN(CC)c1ccc2cc(-c3nc4ccccc4[nH]3)c(=O)oc2c1
inactive: [1] 2% | [2] -5.3% | [3] 12.5% | [4] 3.15% | [5] 11.1% | [6] 2.55%

O=C(O)c1c(Br)c(Br)c(Br)c(Br)c1C1c2ccc(O)cc2Oc2cc(O)ccc21
inactive: [1] 20.4% | [2] 25% | [3] 35% | [4] -7.75% | [5] -2.6% | [6] 26.6%

CCOC(=O)C1C(C)NC(C)C(C(=O)OCC)C1c1ccccc1Cl (stereo not given)
inactive: [1] 11.1% | [2] 6.25% | [3] 6.35% | [4] 4.25% | [5] 2.9% | [6] 9.8%

OC(C1CCCCC1)(C1CCC2(CCCCC2)CC1)C1CCCC2CCCCC21 (stereo not given)
inactive: [1] 29.9% | [2] 5% | [3] 30.9% | [4] 21.5% | [5] 1.35% | [6] 20.1%

CCN(CC)CCCOC(c1ccccc1)c1ccc(Cl)cc1 (stereo not given)
inactive: [1] 17.8% | [2] 16.9% | [3] 46.5% | [4] 41.9% | [5] 1.1% | [6] 26.1%

COc1ccc(CCN2C(=O)C(=O)N(c3ccc([N+](=O)[O-])cc3)C2=O)cc1OC
inactive: [1] 22.6% | [2] 1.45% | [3] -13.3% | [4] 8.6% | [5] 0.95% | [6] 8.55%

O=C1/C(=C/c2ccco2)CC/C1=C\c1ccco1
inactive: [1] 23.4% | [2] 15% | [3] 29% | [4] -18.1% | [5] 14.1% | [6] 44.5%

CC[C@H](O)[C@H](C)C=C1SCCCS1
inactive: [1] -14.3% | [2] -42.2% | [3] 19.9% | [4] 25.1% | [5] -43.8% | [6] -43.6%

O=[N+]([O-])CC1=CCCCC1
inactive: [1] 30.6% | [2] 12.2% | [3] 25.9% | [4] 4.05% | [5] -5.05% | [6] 16.6%

N#CC(c1ccccc1)N(CCc1ccccc1)C(=O)Oc1ccccc1 (stereo not given)
inactive: [1] -14.6% | [2] -19.6% | [3] -8.3% | [4] -18.2% | [5] -40.3% | [6] -30.9%

CN(C)CCC1(C2=CCCC2)CC/C(=C\c2ccc3c(c2)OCO3)C1=O (stereo not given)
inactive: [1] 4.85% | [2] -13.7% | [3] -22.2% | [4] 16.4% | [5] -2.55% | [6] 17.5%

CC(CC(=O)O)C1(C)C2CCCCC2C2CCCCC21 (stereo not given)
inactive: [1] -6.2% | [2] -9.6% | [3] 5.75% | [4] -13.3% | [5] -4.15% | [6] -2.8%

COc1ccc(C(=O)COC(C)(C)C)cc1
inactive: [1] -8.55% | [2] -28.2% | [3] -20% | [4] -2.7% | [5] -16.9% | [6] -22.1%

CCCCCCCCc1cc(CN2CCOCC2)c(O)c(CN2CCOCC2)c1
inactive: [1] 25.1% | [2] 14.6% | [3] 22.2% | [4] 24.4% | [5] 12.8% | [6] 21.6%

CCOC(=O)/C=C\n1c(=O)cc(C)c2ccccc21
inactive: [1] 8.85% | [2] 23.7% | [3] 7.45% | [4] 18.4% | [5] -2.75% | [6] -1.15%

CCOC(Cn1ncc(C#N)c1N)OCC
inactive: [1] -13.7% | [2] -7.75% | [3] -25.5% | [4] -15.9% | [5] -5.95% | [6] 5.65%

CC1([N+](=O)[O-])COC2(CCCCC2)OC1
inactive: [1] 18.2% | [2] 9.75% | [3] -6.1% | [4] -22.1% | [5] 4.3% | [6] 24.2%

CC(=O)C1C(=O)C(=O)N(CCN2C(=O)C(=O)C(C(C)=O)C2=O)C1=O (stereo not given)
inactive: [1] -12.4% | [2] -0.8% | [3] 0.95% | [4] -26.2% | [5] -5.9% | [6] 0.75%

COCC(=O)C(C(C)=O)C(c1ccncc1)C(C(C)=O)C(=O)COC (stereo not given)
inactive: [1] -7.75% | [2] 14.9% | [3] 6.85% | [4] -10.2% | [5] -1.6% | [6] -20.4%

CN(C)CCNC(=O)CN
inactive: [1] 0.15% | [2] -12.2% | [3] 4.1% | [4] -0.6% | [5] 5.9% | [6] 2.75%

Cc1ccc(NC(=S)Nc2cccc(C(F)(F)F)c2)cc1C
inactive: [1] -11.9% | [2] -4.45% | [3] -5.75% | [4] 4.85% | [5] -7.3% | [6] 20.6%

O=C(COc1ccc(Cl)cc1Cl)Nc1c(Cl)cc(Cl)cc1Cl
inactive: [1] 6.7% | [2] 7.6% | [3] -6.45% | [4] 2% | [5] -4.8% | [6] 19.6%

O=C(CCCC(=O)N/N=C/c1cccc([N+](=O)[O-])c1)N/N=C\c1cccc([N+](=O)[O-])c1
inactive: [1] 26.6% | [2] 21.9% | [3] 5.1% | [4] 26.8% | [5] 2.45% | [6] 26.1%

O=C(Cn1nnc(N2CCCCC2)n1)N/N=C/c1ccccc1O
inactive: [1] -29.7% | [2] -42% | [3] -9% | [4] -10.8% | [5] -9.05% | [6] -29.3%

COC(=O)C1CCCC2(C1)OCCO2 (stereo not given)
inactive: [1] 15.2% | [2] 5% | [3] -23.1% | [4] -10.2% | [5] -32.7% | [6] -2.75%

CCOC(=O)C1C(C)=CC(=O)CC1C(C)C (stereo not given)
inactive: [1] 4.1% | [2] -8.5% | [3] 5.7% | [4] -20.6% | [5] -15.8% | [6] 5.2%

CN(CC#N)[C@H]1CCC[C@]1(O)C#C[Si](C)(C)c1ccccc1
inactive: [1] 9.15% | [2] -19.8% | [3] 19.1% | [4] 30.9% | [5] 9.05% | [6] 1.55%

Cc1cc(-c2ccccc2N)nc2ccccc12
inactive: [1] 47.5% | [2] 2.35% | [3] 30.4% | [4] 31.3% | [5] 15.9% | [6] 26.6%
